target: T1, GST-Ap-NF-kB RHD (Exaiptasia pallida (Aiptasia), UniProt A0A913YAJ5 2-422); experiment: protein-binding microarray (PBM); PBM: ~300 nM protein, 6 mM HEPES pH 7.8, 80 mM KCl, 0.5 mM EDTA, 0.5 mM EGTA, 6% glycerol, 35 ng/ul poly-dIdC, 1% milk, 1 h, room temperature; Ap Aiptasia and Nv Nematostella (sea anemones) / Co Capsaspora / Aq Amphimedon (sponge) / Dm Drosophila / Hu human; RHD is the Rel homology domain; high values mean tight binding; conditions: dsDNA, one strand shown
T1 sequence: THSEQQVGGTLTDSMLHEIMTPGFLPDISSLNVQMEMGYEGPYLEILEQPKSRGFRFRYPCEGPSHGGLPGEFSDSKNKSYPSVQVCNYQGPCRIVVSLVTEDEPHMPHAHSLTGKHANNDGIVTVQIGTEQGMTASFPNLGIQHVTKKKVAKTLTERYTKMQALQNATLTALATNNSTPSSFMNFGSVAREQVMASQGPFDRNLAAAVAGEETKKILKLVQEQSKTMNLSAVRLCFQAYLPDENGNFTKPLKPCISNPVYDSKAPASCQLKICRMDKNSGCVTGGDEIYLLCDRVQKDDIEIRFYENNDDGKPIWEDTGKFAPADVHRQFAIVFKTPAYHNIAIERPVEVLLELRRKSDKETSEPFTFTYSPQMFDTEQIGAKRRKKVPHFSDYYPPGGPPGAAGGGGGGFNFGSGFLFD

Row | Sequence | binding signal [z-score]
1 | CCGATTAACATCAGGGGATTTGATGATGTTAATCGGGTCTTGATTCGCTTGACGCTGCTG | 6.34
2 | CCGATTAACATCAAAAATCCCCTTGATGTTAATCGGGTCTTGATTCGCTTGACGCTGCTG | 10.4
3 | CCGATTAACATCAGGGGGAGTAATGATGTTAATCGGGTCTTGATTCGCTTGACGCTGCTG | 5.68
4 | CCGATTAACATCACTCATCCCCGTGATGTTAATCGGGTCTTGATTCGCTTGACGCTGCTG | 1.85
5 | CCGATTAACATCAGAATTCCCCATGATGTTAATCGGGTCTTGATTCGCTTGACGCTGCTG | 8.83
6 | CCGATTAACATCAATCCTCCCCCTGATGTTAATCGGGTCTTGATTCGCTTGACGCTGCTG | 5.52
7 | CCGATTAACATCACCCTTCCCCCTGATGTTAATCGGGTCTTGATTCGCTTGACGCTGCTG | 4.54
8 | CCGATTAACATCAGGGGACTCACTGATGTTAATCGGGTCTTGATTCGCTTGACGCTGCTG | 5.12
9 | CCGATTAACATCAGGGGGATTAATGATGTTAATCGGGTCTTGATTCGCTTGACGCTGCTG | 6.25
10 | CCGATTAACATCAGGGGGATAACTGATGTTAATCGGGTCTTGATTCGCTTGACGCTGCTG | 6.6
11 | CCGATTAACATCACGATTTCCCCTGATGTTAATCGGGTCTTGATTCGCTTGACGCTGCTG | 7.82
12 | CCGATTAACATCAAAATACTCCCTGATGTTAATCGGGTCTTGATTCGCTTGACGCTGCTG | 5.1
13 | CCGATTAACATCAGGGGAATTTATGATGTTAATCGGGTCTTGATTCGCTTGACGCTGCTG | 9.91
14 | CCGATTAACATCAGGGGGTTCCATGATGTTAATCGGGTCTTGATTCGCTTGACGCTGCTG | 7.79
